Screens deposited in PubChem BioAssay by several laboratories.
An excerpt weighted towards active compounds, which were near 1% of everything screened.
GC-A act: GC-A stimulated cGMP production enhancers – HEK293 GC-A cells, cGMP TR-FRET, EC30 ANP, primary screen; activation, % at 10 µM; Atrial natriuretic peptide receptor 1 (Homo sapiens), P16066; 0% at EC30 ANP, 100% saturating ANP; AID 1671463, 2021; actives 0.14% (n = 370,000); in the data active = activation above about 40%
Target sequence (P16066 whole entry, looked up): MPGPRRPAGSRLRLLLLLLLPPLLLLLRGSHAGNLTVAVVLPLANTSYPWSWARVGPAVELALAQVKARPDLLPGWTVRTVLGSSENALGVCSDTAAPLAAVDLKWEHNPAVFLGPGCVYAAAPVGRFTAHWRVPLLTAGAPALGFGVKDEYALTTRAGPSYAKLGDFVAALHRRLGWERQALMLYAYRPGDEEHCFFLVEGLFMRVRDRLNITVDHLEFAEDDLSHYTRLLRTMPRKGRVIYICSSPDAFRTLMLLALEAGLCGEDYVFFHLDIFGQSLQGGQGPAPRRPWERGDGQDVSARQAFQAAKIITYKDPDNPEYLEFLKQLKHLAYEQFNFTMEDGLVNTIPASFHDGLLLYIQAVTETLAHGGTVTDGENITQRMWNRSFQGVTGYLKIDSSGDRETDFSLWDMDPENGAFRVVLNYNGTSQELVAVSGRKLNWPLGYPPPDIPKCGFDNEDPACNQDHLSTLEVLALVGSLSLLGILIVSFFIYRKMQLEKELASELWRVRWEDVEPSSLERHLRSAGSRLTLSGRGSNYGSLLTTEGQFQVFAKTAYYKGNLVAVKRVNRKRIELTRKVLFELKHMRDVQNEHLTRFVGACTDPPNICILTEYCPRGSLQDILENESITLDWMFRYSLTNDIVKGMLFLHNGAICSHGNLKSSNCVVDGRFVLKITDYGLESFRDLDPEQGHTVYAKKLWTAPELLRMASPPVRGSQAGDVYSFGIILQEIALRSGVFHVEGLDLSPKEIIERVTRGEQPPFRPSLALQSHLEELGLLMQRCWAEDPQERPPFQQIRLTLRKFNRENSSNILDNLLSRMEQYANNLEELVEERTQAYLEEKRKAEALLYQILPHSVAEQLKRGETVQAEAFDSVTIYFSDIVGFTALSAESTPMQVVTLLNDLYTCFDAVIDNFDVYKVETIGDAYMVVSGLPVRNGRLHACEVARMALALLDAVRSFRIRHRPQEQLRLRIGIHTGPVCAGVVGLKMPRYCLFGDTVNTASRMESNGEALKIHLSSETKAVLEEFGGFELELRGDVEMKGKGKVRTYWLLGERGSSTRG
GC-B act: human GC-B receptor activators, primary screen, HEK293 GC-B cells, cGMP TR-FRET, EC30 CNP; 0% at EC30 CNP, 100% saturating CNP; activation, % at 10 µM; actives 0.11% (n = 370,000);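 active = activation at 10 µM reaching about 35% in either raw or pattern-adjusted values, limit read from the data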
Efflux pump mplx: inhibitors of Candida efflux pumps in yeast, primary screen, S. cerevisiae, Nile Red, multiplex. S. cerevisiae Candida pump triplex. inhibition, % at 10 µM. actives 0.44% (n = 330,000). AID 485275, 2010;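 active = plate passing quality check with inhibition over a set limit, or well fluorescence over plate mean plus 4 SD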;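 also: Nile Red retained in pooled yeast measured as flow cytometry median fluorescence; 0% = buffer negative control and 100% = Enniatin B positive control; higher means more Nile Red kept so more efflux inhibition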
TAG inh: inhibitors of triacylglycerol accumulation, primary screen, cell-based, uHTS, fluorescence, H9c2; H9c2 cells, Nile Red lipid (TAG) fluorescence; cells loaded with 200 µM oleic acid; inhibition, % at 12.5 µM; actives 0.66% (n = 230,000); AID 651582, 2012;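 active = pattern-corrected inhibition of lipid staining of at least 50% with the nuclear-stain viability signal not falling by more than 50%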;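 also: 0% = DMSO wells and 100% = triacsin C control wells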
A1 inh: caspase 3/7 activation in MEF A1-2A-BIM cells, primary screen, A1 inhibitor project, cell-based, luminescence, HTS; Caspase-Glo 3/7 luminescence, 3 h; percent of clofoctol response, vehicle zero; caspase activation, % (test concentration not listed); actives 0.066% (n = 330,000); AID 2462, 2010;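 active = over half of replicate activation scores above 10%, or exactly half above 10 with the replicate mean above 10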
HSV replic up: enhancers of HSV replication in host cells, fold increase, host cell viability; HSV replication augmentation in cells; maximum fold increase; actives 0.005% (n = 220,000); AID 1956, 2009; in the data active = maximum fold increase above about 1.5; tested in PC3 cells
TAG conf: triacylglycerol accumulation inhibitors, retest, confirmation, cell-based, single concentration, Nile Red fluorescence, H9c2; inhibition, % at 12.5 µM; AID 651629, 2012; actives 71% (n = 990); H9c2 lipid accumulation; cells loaded with 200 µM oleic acid; shares compounds with TAG inh;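 active = mean inhibition across replicates of 40% or more; inactive = mean inhibition below 40%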;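 also: plate controls were DMSO only wells for no effect and Triacsin C treated wells for full effect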
Numbers without * were called inactive; i = inactive; / = no result given; ! = not confirmed by another sample.

SMILES	GC-A act	GC-B act	Efflux pump mplx	TAG inh	A1 inh	HSV replic up	TAG conf
O=[N+]([O-])c1ccc(Nc2nc(N/N=C/c3cccc(F)c3)nc(N3CCCC3)n2)cc1	10	5	0	/	1	i	/
COc1ccc(CCNC(=O)C(NS(=O)(=O)c2ccc3c(c2)CCN3C(C)=O)C(C)C)cc1OC (centres undefined)	/	/	0	/	-1	i	/
COC(=O)c1cc(-c2ccccc2)c(=O)n2c1CCC2	2	1	/	/	/	/	/
CC(=O)N1CCc2cc(S(=O)(=O)NCCC(=O)N(C)Cc3ccccc3F)ccc21	0	-3	/	/	/	/	/
Cc1ccc(NC(=S)NNC(=O)c2cnccn2)cc1	-1	2	/	/	/	/	/
O=C(OCc1ccc(Br)cc1)c1cc([N+](=O)[O-])ccc1N1CCOCC1	-6	0	/	52*	/	/	61*
CCOC(=O)[C@H]1[C@H]2COc3ccc(Cl)cc3[C@@H]2N2C(=O)c3cc(Cl)ccc3NC(=O)[C@@]12C	-6	-14	/	50*	1	/	53*
COCCNC(=O)/C(C#N)=C/c1ccc(O)cc1	0	5	0	-10	-7	i	/
Cc1ccc(Cn2cc(CN(C)S(=O)(=O)c3ccccc3Br)nn2)cc1	2	1	/	/	/	/	/
CCOC(=O)c1c(CSC(=N)N)n(-c2ccccc2)c2cc(Br)c(OC(C)=O)cc12	-29	-22	0	62*	0	i	68*
CCOc1ccccc1N1CCN(S(=O)(=O)c2ccc3c4c(cccc24)C(=O)N3)CC1	-14	-5	0	52*	0	i	4
CCSc1cc(N2CCCC2)nc(-c2cccc(C)c2)n1	-7	0	0	/	0	i	/
CCN(CC)S(=O)(=O)c1ccc(N2CCOCC2)c(NC(=O)c2ccc(F)cc2)c1	0	5	0	/	-1	i	/
CC(C)Oc1cccc(-c2n[nH]c(=S)n2N=Cc2ccc(O)cc2O)c1	2	-1	/	/	/	/	/
COc1ccc(OC)c(C2CC(c3ccccc3)=NN2C(=S)Nc2ccccc2)c1 (centres undefined)	0	2	0	52*	1	i	50*
O=[N+]([O-])c1cccc(OC[C@@H](O)CN2CCC(C(O)(c3ccccc3)c3ccccc3)CC2)c1	-12	-19	/	/	/	/	/
O=C(NCCc1c[nH]c2ccccc12)OCc1cn(Cc2ccccc2Cl)nn1	1	3	/	/	/	/	/
C=CC[C@@H](CC(=O)N(CCO)Cc1ccccc1)C(=O)N[C@H](COC(=O)[C@@H](CC=C)CC(=O)OC(C)(C)C)Cc1ccccc1	-9	-8	-1	50*	/	/	70*
O=C1C(NS(=O)(=O)c2cccs2)=C(N2CCN(c3cccc(C(F)(F)F)c3)CC2)C(=O)c2ccccc21	-2	-2	0	60*	0	i	78*
C=CCC[C@@H](Cc1ccc(F)cc1)C(=O)OC[C@@H](NC(=O)[C@@H](CC=C)CC(=O)N[C@H](CO)Cc1ccccc1)C(C)(C)C	-10	-4	0	62*	0	/	66*
CC(C)(C)c1ccc(-c2nnc(SCc3cccc4ccccc34)n2Cc2ccco2)cc1	-4	20	/	/	/	/	/
COc1ccc(NC(=O)C(Cl)=C(Cl)Cl)cn1	1	1	/	2	/	i	/
COc1ccc(NS(=O)(=O)c2cc(C)ccc2NC(=O)c2cc(C)oc2C)cc1	-7	-9	0	62*	1	i	79*
COC(=O)c1ccc(C(=O)OC)c(NC(=O)CN2CCN(c3ccc(OC)cc3)CC2)c1	-3	-6	0	56*	2	i	20
CC(C)(C)OC(=O)N(CCc1ccccc1)Cc1ccccc1OCc1cccc(NC(=O)/C=C/c2ccccc2)c1	-6	5	/	53*	/	/	43*
SMILES	GC-A act	GC-B act	Efflux pump mplx	TAG inh	A1 inh	HSV replic up	TAG conf
COc1cc(NC(=O)c2cnn3c(C)cc(C)nc23)cc(OC)c1OC	3	-3	/	/	/	/	/
C[C@@H]1CN([C@H](C)CO)S(=O)(=O)c2ccc(Br)cc2O[C@@H]1CN(C)Cc1ccc(-c2ccccc2)cc1	-6	-2	/	-8	/	/	/
COc1ccccc1NS(=O)(=O)c1cc(NC(=O)/C=C/c2cccs2)ccc1N1CCOCC1	-1	-5	0	54*	-1	i	32
CCOC(=O)[C@]12CCCC=C1N(CCCOC)C(=O)[C@@H]2CC(=O)N1CCC(c2ccccc2)CC1	-2	-1	/	/	/	/	/
CC(C)C[C@H]1C(=O)N2CCC[C@H]2[C@]2(O)O[C@](NC(=O)C3C=C4c5cccc6[nH]c(Br)c(c56)C[C@H]4N(C)C3)(C(C)C)C(=O)N12 (some centres undefined)	2	4	0	56*	-1	i	92*
CC(C)(C)NC(=O)C(c1ccc(-c2ccccc2)cc1)N(C[C@H]1CC[C@@H]([C@@H]2CC[C@H](CO)O2)O1)C(=O)c1ccc(-c2ccccc2)cc1 (some centres undefined)	/	/	0	60*	/	/	67*
COc1ccccc1C(=O)NC1CCCCN(Cc2cccc(Cl)c2)C1=O (centres undefined)	0	0	/	/	/	/	/
COc1cc(NC(=O)c2nccnc2N)cc(C(=O)Nc2cccc(C(F)(F)F)c2)c1	0	8	0	61*!	1	i	35
CC(COc1ccc(C#N)cc1F)CN1CCC(C(O)(c2ccccc2)c2ccccc2)CC1 (centres undefined)	-24	-18	/	/	/	/	/
O=C(O)c1ccccc1/C=N/Nc1ccc(S(=O)(=O)N2CCOCC2)cc1[N+](=O)[O-]	-1	7	0	-2	1	i	/
Cc1ccc2c(c1)-c1c(cnn1CC(=O)NCCc1ccc(O)cc1)CO2	1	2	/	/	/	/	/
Cc1ccc(-n2cc(CNCCCn3cccn3)c(-c3cccc(C)c3)n2)cc1	-9	-11	0	52*	0	i	52*
Cc1ccc(C)c(C(=O)NC(C)CCc2ccccc2)c1 (centres undefined)	-1	0	0	-2	0	/	/
COc1cc(NC(=O)Nc2nc(C(N)Cc3ccc(C(F)(F)F)cc3)cs2)cc(OC)c1OC (centres undefined)	-6	1	/	87*	/	/	99*
CC(=O)Nc1nc2ncccn2c1-c1ccccc1	2	-2	/	/	/	/	/
O=C1C=CC(O)C2(CO)OC12 (centres undefined)	1	3	/	81*	/	/	86*
